In PubChem BioAssay (NCI) one finds growth data, which are given here for 15 compounds.

Several values for one entry are separate records, joined by “and”; a condition that tells them apart may be missing. Identical values can stand only once. The panel holds about 83,000 compounds, 20% with a hit somewhere; the sample as a whole holds those more often.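 Interpretation: 100, growth as untreated; towards 0, rising growth inhibition; 0, no net growth; 0 to -100, cell death. Compounds scoring below 10 were considered active.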 Activity calls are given as the source filed them.

The assay has as its system U251 CNS. The assay is described as follows: NCI-60 one-dose screen, 48 h (100 = growth as untreated, 0 = no growth, -100 = all killed). To be noted: 10 µM unless noted.
For the compound `c1ccc2c(c1)O[As](O[As]1Oc3ccccc3O1)O2`, the growth was 1.07% (active).
With `COc1cc2c(cc1OC)[C@@H]1C(=O)c3ccc4c(c3O[C@@H]1CO2)C[C@H](C(C)C)O4` the figure was 57.8% (inactive).
As for `CC(=O)Cc1ccc2c(c1)OCO2`, the figure is 103% (inactive); as for `CCN(CC)CCn1c(=O)n(C)c2ccccc21`, 96.3% (inactive).
As for `CC(=O)c1cccc(S(=O)(=O)F)c1`, the figure is 100% (inactive).
`COc1cc2c(c(OC)c1OC)-c1ccc(O)cc1[C@@H](NC(C)=O)CC2`: the growth was 22.5% (inactive) and 18.3% (inactive).
With `Cc1c2ccncc2c(C)c2c1[nH]c1ccccc12` the figure was -82.2% (active); with `Nc1cccnc1`, 103% (inactive).
As for `C/C=C(/C)C(=O)O[C@H]1CC[C@@]2(C)[C@@H]3CC[C@H]4[C@]5(O)C[C@H](O)[C@@]6(O)[C@@H](CN7C[C@@H](C)CC[C@H]7[C@@]6(C)O)[C@]5(O)C[C@@]42O[C@@]13O`, the figure is 103% (inactive); as for `C[C@]12CCC(=O)C[C@@H]1CC[C@@H]1[C@@H]2CC[C@]2(C)[C@@H](OC(=O)N(CCCl)N=O)CC[C@@H]12`, 16.1% (inactive); as for `Cc1c(C)c(N)c(C)c(C)c1N`, 78.1% (inactive).
For `Cc1ccc(C(=O)O[C@H](C(=O)O)[C@H](OC(=O)c2ccc(C)cc2)C(=O)O)cc1`, the growth was 97.8% (inactive).
With `COc1ccc(N)cc1N` the figure was 106% (inactive).
For the compound `Cc1cc(NC(=O)NCCCOc2ccc(N3C(N)=NC(N)=NC3(C)C)cc2Cl)ccc1S(=O)(=O)F`, the growth is 15.8% (inactive).
With `O=[N+]([O-])c1cc(Cl)c(Cl)c([N+](=O)[O-])c1Cl` the figure was 78.7% (inactive).
